# Experimental data taken from PubChem BioAssay.
# Results filed as inconclusive are left out. Active and inactive are the calls of the source.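 Rule for the calls, unless noted: active = percent response above a set limit, the screen-wide mean plus 3 SD (cut at about 130% in these data); inactive = the rest.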
# Legend:
# [1] = yeast TOR pathway RPL19A-GFP modulators, primary screen, cell-based, S. cerevisiae, multiplex flow cytometry (AID 1862; in the data active = percent of DMSO control GFP below about 86%;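 note: lower values mimic rapamycin by blocking the RPL19A rise seen in DMSO cells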); conditions: S. cerevisiae RPL19A-GFP strain, flow cytometry fluorescence, 3 h; at 10 µM; stronger effect = lower value
# [2] = modulators of MEP2-GFP levels in yeast, primary screen, S. cerevisiae, multiplex flow cytometry (AID 1867;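 active = GFP response, as percent of the DMSO control, above the screen-wide mean plus 3 SD, about 139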;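 note: median GFP channel fluorescence of barcode-gated MEP2-GFP cells measured by flow cytometry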); conditions: S. cerevisiae MEP2-GFP strain, 3 h, at 10 µM, stronger effect = higher value, 100% means same as DMSO wells
# [3] = modulators of CIT2-GFP expression in yeast, primary screen, S. cerevisiae, GFP fusion, multiplex flow cytometry (AID 1870); conditions: 3 h, at 10 µM, stronger effect = higher value;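 note: barcoded CIT2-GFP strain pooled with four other GFP strains with rapamycin as positive control; median GFP fluorescence per well over plate mean of DMSO wells so 100% = DMSO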
# [4] = modulators of LAP4-GFP expression in yeast, primary screen, S. cerevisiae, multiplex flow cytometry (AID 1873;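 active = GFP signal, as percent of the solvent control, above the screen mean plus 3 SD, about 149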); conditions: 3 h, at 10 µM, stronger effect = higher value
# [5] = modulators of AGP1-GFP expression in yeast TOR pathway, primary screen, cell-based, multiplex flow cytometry, S. cerevisiae (AID 1887;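 active = GFP signal above the screen-wide mean plus 3 SD, that is over about 124.5% of the solvent control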;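 note: AGP1-GFP fusion strain of S. cerevisiae within a five-strain barcoded multiplex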); conditions: 3 h, at 10 µM, stronger effect = higher value
# [6] = inhibitors of CD8+ T cell-vesicle binding, pilot screen, LFA-1/ICAM-1 modulator project, MLPCN validation set, flow cytometry (AID 2523;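 active = response below a set limit, under 55% cells CD8-positive and vesicle-bound, and CD8 cells' 90th-percentile brightness under 279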;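 for vesicle binding response: mean PE anti-B7-1 fluorescence of CD8+ cells relative to row control; 100% = QL9-loaded vesicles with DMSO vehicle in the same plate row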); conditions: 2C mouse CD8+ T cells, at 7 µM, stronger effect = lower value; double positive events: measured here: CD8+/vesicle+ event percentage
# [7] = molecular target: Integrin beta-1 (Homo sapiens) + Integrin alpha-4 (Homo sapiens) (UniProt P13612+P05556); assay: inhibition of HUTS-21 binding to VLA-4, pilot screen, VLA-4 allosteric modulator project, U937 cells, HUTS-21 mAb, flow cytometry, validation set (AID 2674;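 active = inhibition above 50%, about 3 SD of the validation set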;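 note: antibody binding induced by the VLA-4 ligand LDV present at three times its Kd; 0% = LDV ligand with antibody and no compound and 100% = antibody without LDV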); conditions: HUTS-21 LIBS mAb binding, at 6.7 µM, stronger effect = higher value, binding induced by LDV ligand
# Sequence of Integrin beta-1 (Homo sapiens) + Integrin alpha-4 (Homo sapiens) (P05556 whole entry, looked up): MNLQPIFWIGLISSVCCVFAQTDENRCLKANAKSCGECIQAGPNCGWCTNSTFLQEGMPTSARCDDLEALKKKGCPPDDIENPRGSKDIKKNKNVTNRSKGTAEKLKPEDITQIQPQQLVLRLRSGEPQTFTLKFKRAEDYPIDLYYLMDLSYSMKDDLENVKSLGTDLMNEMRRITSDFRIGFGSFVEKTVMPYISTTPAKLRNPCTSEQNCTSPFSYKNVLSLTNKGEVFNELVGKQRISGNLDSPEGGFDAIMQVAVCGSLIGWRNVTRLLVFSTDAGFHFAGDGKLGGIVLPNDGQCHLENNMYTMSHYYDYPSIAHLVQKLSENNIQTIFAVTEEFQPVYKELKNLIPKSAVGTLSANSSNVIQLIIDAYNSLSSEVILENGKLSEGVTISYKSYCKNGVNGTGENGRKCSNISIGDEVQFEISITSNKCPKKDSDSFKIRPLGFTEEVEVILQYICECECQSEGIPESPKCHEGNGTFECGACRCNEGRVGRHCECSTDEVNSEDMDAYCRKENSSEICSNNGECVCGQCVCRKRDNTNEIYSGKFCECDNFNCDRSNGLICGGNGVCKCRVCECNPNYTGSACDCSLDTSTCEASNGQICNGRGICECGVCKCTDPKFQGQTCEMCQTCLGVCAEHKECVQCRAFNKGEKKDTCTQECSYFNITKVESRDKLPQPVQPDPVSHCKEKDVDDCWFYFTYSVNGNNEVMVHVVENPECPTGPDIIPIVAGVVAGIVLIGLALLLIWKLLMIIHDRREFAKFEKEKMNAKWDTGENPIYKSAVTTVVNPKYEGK
# Sequence of Integrin beta-1 (Homo sapiens) + Integrin alpha-4 (Homo sapiens) (P13612 whole entry, looked up): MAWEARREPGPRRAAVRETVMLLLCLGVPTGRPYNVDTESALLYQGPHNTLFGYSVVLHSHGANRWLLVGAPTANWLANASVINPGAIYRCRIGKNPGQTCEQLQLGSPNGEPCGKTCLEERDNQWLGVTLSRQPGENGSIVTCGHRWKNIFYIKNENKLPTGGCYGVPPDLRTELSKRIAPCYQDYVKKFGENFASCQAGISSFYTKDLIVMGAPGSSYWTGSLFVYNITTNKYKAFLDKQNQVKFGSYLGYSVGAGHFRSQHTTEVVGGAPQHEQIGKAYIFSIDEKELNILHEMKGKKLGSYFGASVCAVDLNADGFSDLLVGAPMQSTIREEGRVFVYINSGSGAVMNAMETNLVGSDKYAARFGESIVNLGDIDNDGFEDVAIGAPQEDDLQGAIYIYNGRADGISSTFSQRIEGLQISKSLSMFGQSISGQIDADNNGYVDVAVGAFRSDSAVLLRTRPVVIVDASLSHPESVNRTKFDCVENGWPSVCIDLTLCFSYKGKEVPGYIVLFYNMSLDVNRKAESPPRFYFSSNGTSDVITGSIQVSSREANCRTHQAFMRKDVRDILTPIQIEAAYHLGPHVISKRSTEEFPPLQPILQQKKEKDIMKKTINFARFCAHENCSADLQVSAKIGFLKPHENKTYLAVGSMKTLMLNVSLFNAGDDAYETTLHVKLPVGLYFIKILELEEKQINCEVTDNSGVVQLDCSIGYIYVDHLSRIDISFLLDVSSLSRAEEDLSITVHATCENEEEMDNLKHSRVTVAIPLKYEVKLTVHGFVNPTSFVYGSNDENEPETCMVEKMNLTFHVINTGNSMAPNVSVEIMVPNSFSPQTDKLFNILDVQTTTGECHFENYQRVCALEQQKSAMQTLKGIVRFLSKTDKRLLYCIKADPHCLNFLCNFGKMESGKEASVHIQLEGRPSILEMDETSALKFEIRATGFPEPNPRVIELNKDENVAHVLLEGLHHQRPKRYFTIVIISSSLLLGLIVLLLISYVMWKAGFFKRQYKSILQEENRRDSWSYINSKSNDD
# [8] = superoxide lowering in aged yeast cells, pilot screen, validation compound set (AID 2706;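 active = superoxide response below 65% of plate, a cut near 3 SD across the whole screen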;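 note: yeast exposed to compound for one week at 30 degrees C before staining; 100% = mean of all compound wells on the same plate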); conditions: S. cerevisiae aging, superoxide DHE fluorescence; at 10 µM; stronger effect = lower value
# [9] = molecular target: Beta-adrenergic receptor kinase 1 (Homo sapiens) (UniProt P25098); assay: GRK2 binders displacing RNA aptamer, biochemical, validation, human GRK2, bead flow cytometry (AID 488806;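 active = aptamer binding inhibition above 30%, about 3 SD of noise from non-fluorescent compounds; inactive = inhibition at or below 30%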); conditions: bead-bound GRK2, FAM-aptamer displacement, at 10 µM, stronger effect = higher value
# Sequence of Beta-adrenergic receptor kinase 1 (Homo sapiens) (P25098 whole entry, looked up): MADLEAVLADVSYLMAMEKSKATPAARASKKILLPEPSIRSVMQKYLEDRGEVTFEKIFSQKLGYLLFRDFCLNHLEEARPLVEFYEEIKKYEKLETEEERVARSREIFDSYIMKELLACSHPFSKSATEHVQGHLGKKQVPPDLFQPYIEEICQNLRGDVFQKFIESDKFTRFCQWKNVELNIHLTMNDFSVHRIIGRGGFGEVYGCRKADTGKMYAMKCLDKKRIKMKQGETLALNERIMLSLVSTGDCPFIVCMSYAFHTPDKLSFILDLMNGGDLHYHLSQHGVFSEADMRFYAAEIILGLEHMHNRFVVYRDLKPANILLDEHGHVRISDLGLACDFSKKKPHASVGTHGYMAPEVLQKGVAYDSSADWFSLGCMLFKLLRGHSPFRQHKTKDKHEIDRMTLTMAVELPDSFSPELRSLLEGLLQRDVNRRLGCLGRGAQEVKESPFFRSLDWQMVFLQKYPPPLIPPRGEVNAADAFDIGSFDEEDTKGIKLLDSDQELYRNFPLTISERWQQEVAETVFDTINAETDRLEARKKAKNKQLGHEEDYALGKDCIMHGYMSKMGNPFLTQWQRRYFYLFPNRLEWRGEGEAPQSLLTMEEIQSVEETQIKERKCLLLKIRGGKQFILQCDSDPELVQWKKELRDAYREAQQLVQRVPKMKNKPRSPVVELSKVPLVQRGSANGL
# [10] = molecular target: Beta-2 adrenergic receptor (Homo sapiens) (UniProt P07550); assay: beta2AR agonists driving receptor internalization, pilot screen, cell-based, FAP fluorogen, flow cytometry, validation set (AID 504459;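 active = percent response above 42, roughly 3 SD of non-fluorescent test compounds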;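 note: agonist-driven loss of surface beta2AR via internalization measured by FAP dye flow cytometry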); conditions: Am2.2-beta2AR cells, FAP surface receptor flow cytometry; at 10 µM; stronger effect = higher value
# Sequence of Beta-2 adrenergic receptor (Homo sapiens) (P07550 whole entry, looked up): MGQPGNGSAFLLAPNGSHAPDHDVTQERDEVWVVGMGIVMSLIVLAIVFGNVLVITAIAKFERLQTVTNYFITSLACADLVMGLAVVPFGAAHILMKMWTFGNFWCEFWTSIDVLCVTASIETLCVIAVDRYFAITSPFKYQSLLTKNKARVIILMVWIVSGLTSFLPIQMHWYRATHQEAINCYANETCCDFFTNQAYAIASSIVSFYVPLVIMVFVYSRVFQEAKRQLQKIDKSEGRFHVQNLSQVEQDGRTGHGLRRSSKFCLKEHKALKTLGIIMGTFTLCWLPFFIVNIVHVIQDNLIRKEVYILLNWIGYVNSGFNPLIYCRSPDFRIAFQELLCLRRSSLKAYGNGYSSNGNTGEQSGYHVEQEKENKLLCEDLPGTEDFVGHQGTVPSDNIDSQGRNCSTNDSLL
# [11] = molecular target: AP-2 complex subunit beta (Homo sapiens) (UniProt P63010); assay: inhibitors of arrestin peptide binding to AP2, pilot screen, biochemical, validation set, GST-AP2 beads, flow cytometry (AID 504541;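 active = inhibition above 54%, about 3 SD of non-fluorescent compounds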;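 note: AP2 carries R879A mutation and is captured from E. coli lysate; bead-bound FITC arrestin peptide fluorescence measuring arrestin peptide binding to AP2; 0% = DMSO wells and 100% = excess unlabeled arrestin peptide control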); conditions: FITC arrestin peptide, at 10 µM, stronger effect = higher value, AP2 beta2 appendage fragment, R879A mutant
# Sequence of AP-2 complex subunit beta (Homo sapiens) (P63010 whole entry, looked up, the tested form may be a part, one chain of several): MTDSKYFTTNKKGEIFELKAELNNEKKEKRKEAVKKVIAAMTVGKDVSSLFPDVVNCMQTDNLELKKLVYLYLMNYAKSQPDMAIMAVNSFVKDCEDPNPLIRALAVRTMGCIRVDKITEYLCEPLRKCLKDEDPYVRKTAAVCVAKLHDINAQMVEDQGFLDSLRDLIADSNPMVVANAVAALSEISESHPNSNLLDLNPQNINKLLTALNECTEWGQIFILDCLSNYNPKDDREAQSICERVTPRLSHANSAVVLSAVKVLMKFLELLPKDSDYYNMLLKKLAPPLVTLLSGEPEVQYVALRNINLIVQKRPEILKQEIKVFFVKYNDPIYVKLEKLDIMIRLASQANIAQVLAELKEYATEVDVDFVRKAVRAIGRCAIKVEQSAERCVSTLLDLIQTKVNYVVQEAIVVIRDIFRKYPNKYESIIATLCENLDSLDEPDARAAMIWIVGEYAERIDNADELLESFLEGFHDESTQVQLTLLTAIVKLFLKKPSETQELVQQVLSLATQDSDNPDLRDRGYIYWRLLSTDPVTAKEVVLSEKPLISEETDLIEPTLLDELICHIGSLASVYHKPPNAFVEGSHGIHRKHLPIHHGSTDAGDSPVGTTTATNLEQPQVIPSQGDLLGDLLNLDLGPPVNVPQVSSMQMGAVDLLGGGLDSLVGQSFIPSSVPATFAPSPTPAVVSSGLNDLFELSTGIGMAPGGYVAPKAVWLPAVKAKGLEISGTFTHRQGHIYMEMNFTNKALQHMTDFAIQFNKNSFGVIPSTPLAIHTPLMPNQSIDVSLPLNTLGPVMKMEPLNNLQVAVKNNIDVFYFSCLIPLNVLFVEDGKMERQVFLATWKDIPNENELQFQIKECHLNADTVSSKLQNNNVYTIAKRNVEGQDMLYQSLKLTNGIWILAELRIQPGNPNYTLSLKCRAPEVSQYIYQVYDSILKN
# [12] = yeast V-ATPase proton transport modulators, S. cerevisiae, pHLuorin, HTS validation (AID 504600; in the data active = response above about 15%;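 note: plate controls were DMSO for no effect and reference compound for full effect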); conditions: S. cerevisiae pHLuorin cytosolic pH, at 10 µM, stronger effect = higher value
# [13] = system: anti-desmoglein-3 scFv antibody binding to human DSG3; assay: inhibitors of anti-DSG3 scFv binding to DSG3, pilot screen, biochemical, validation compound set, bead-based, flow cytometry (AID 588368;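 active = binding below the plate cutoff, the plate median minus 3 SD, with a reading above zero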;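 note: signal is the median channel fluorescence of bead-bound GFP antibody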); conditions: Protein G beads, DSG3-Fc, scFv-GFP binding, at 10 µM, stronger effect = lower value
# [14] = inhibitors of fungal efflux pumps CDR1, CDR2, MDR1, pilot screen, validation compound set, multiplex, phenotypic (AID 588506;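 active = efflux inhibition above 0.42, the validation set average plus 4 SD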;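 note: Nile Red retained in cells so higher fluorescence means more efflux inhibition; 0 = negative control wells and 1 = enniatin B 25 µM full block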); conditions: S. cerevisiae pump-expressing triplex, Nile Red efflux flow cytometry; at 10 µM; stronger effect = higher value; the pumps come from Candida albicans
# [15] = molecular target: ATP-binding cassette sub-family B member 6 (Homo sapiens) (UniProt Q9NP58); assay: ABCB6 transporter inhibitors, pilot screen, K562-ABCB6 cells, flow cytometry, validation set (AID 588550;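 active = inhibition above the screen-wide mean plus 3 SD, about 51%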;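 note: 0% = DMSO wells and 100% = benzethonium chloride 70 µM positive control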); conditions: K562-ABCB6 porphyrin accumulation, 1 h, at 10 µM, stronger effect = higher value
# Sequence of ATP-binding cassette sub-family B member 6 (Homo sapiens) (Q9NP58 whole entry, looked up): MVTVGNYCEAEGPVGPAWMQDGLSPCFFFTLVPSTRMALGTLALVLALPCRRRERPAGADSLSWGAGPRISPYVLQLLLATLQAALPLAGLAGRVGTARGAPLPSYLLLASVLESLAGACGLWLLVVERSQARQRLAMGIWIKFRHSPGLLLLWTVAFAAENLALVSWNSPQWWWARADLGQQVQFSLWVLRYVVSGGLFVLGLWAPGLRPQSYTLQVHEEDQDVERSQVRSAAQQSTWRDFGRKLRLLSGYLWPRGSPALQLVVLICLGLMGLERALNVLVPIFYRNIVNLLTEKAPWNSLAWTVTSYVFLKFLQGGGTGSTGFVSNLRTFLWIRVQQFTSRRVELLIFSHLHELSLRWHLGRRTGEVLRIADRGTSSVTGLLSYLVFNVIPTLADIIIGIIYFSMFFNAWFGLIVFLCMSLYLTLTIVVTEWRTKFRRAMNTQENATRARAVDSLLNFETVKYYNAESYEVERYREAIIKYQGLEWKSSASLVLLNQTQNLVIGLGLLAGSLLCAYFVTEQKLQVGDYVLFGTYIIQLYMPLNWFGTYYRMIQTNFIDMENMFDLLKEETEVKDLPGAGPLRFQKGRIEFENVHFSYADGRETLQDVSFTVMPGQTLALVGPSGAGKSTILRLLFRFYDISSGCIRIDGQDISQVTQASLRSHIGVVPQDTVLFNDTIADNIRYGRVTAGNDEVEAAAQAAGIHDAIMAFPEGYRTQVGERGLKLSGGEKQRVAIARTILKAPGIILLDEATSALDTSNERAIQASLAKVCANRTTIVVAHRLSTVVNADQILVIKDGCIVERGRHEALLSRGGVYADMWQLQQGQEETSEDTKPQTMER
# [16] = promoters of myeloid differentiation in arrested cells, primary screen, cell-based, GFP/MAC1 double positive, flow cytometry, validation set (AID 588685;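 active = differentiation response of at least 50%, scaled between solvent and reference control, from cells with both markers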;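 note: compound exposure lasts four days before antibody staining and flow analysis; 0% = DMSO wells and 100% = 5 µM fulvestrant positive control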); conditions: ER-HoxA9 marrow cells, stronger effect = higher value, normalized: vehicle 0, fulvestrant 100
SMILES,percent of DMSO control GFP [1],GFP response vs DMSO [2],percent response of DMSO control [3],GFP response vs DMSO [4],"GFP response, % of DMSO [5]",double positive events [6] [%],vesicle binding response [6],inhibition [7],superoxide response (% of plate) [8],aptamer binding inhibition [9],response [10],inhibition [11],response [12],binding (% of control) [13],efflux inhibition (fraction of control) [14],inhibition [15],differentiation response [16]
COc1ccc(N2C(=O)C3C(C2=O)C(C(=O)c2ccccc2)N2CCCC32)cc1 (stereo not drawn),98.6% (inactive),107% (inactive),84.4% (inactive),122% (inactive),95.7% (inactive),61.2,241% (inactive),-20.9% (inactive),102% (inactive),5% (inactive),37.4% (inactive),4.51% (inactive),-0.56% (inactive),100% (inactive),-0.24 (inactive),-7% (inactive),12% (inactive)
CC(=O)OC[C@H]1O[C@@H](Sc2cccc3cccnc23)[C@H](OC(C)=O)[C@@H](OC(C)=O)[C@H]1OC(C)=O,98.9% (inactive),99.6% (inactive),99% (inactive),117% (inactive),94.6% (inactive),62.5,187% (inactive),-5.38% (inactive),105% (inactive),4% (inactive),-27.5% (inactive),-0.13% (inactive),0.07% (inactive),104% (inactive),0.04 (inactive),-2% (inactive),-5.97% (inactive)
CCCC(CCC)C(=O)OC1C[C@H]2CC[C@@H](C1)[N+]2(C)C (stereo partly drawn),95.2% (inactive),132% (inactive),93.9% (inactive),80.9% (inactive),94.9% (inactive),59.5,155% (inactive),14.2% (inactive),108% (inactive),7% (inactive),-2.34% (inactive),-1.17% (inactive),0.47% (inactive),101% (inactive),0.27 (inactive),9% (inactive),3.28% (inactive)
COc1cccc(NC(=O)C2CC(=O)OC23CCOC(C)(C)C3)c1 (stereo not drawn),93.7% (inactive),137% (inactive),95.2% (inactive),80.9% (inactive),94.2% (inactive),58.3,24.9% (inactive),19.1% (inactive),88.5% (inactive),2% (inactive),-4.19% (inactive),0.76% (inactive),-0.08% (inactive),101% (inactive),-0.13 (inactive),9% (inactive),-2.46% (inactive)
CCSC(=O)CCCCCCCCCCCO,101% (inactive),103% (inactive),96.4% (inactive),127% (inactive),106% (inactive),59.6,348% (inactive),20.2% (inactive),78.1% (inactive),0% (inactive),-27.7% (inactive),41.3% (inactive),2.69% (inactive),103% (inactive),0.17 (inactive),-2% (inactive),-13.9% (inactive)
CC(C)(C)C(=O)N1CCCC1C(=O)O (stereo not drawn),104% (inactive),96.6% (inactive),99% (inactive),99.5% (inactive),106% (inactive),65.6,141% (inactive),4.84% (inactive),95.6% (inactive),11% (inactive),-4.87% (inactive),-2.34% (inactive),-11% (inactive),103% (inactive),-0.04 (inactive),2% (inactive),11.8% (inactive)
Cc1ccc(CN2CCN(Cc3cn[nH]c3C3CCCCC3)CC2CCO)cc1 (stereo not drawn),102% (inactive),103% (inactive),97.7% (inactive),106% (inactive),122% (inactive),58.2,264% (inactive),21% (inactive),87.9% (inactive),0% (inactive),-22.7% (inactive),7.73% (inactive),-2.29% (inactive),103% (inactive),0.08 (inactive),8% (inactive),-5.97% (inactive)
CC1=C(C)C(=O)C(CCCCC#CCCCC#CCO)=C(C)C1=O,99.3% (inactive),99.6% (inactive),99.6% (inactive),108% (inactive),107% (inactive),62.8,137% (inactive),20.2% (inactive),77.4% (inactive),4% (inactive),-12.4% (inactive),-0.87% (inactive),1.96% (inactive),103% (inactive),-0.13 (inactive),-1% (inactive),5.85% (inactive)
COc1cc(C(=O)NCCc2c[nH]c3ccccc23)ccc1OCc1c(C)noc1C,96.7% (inactive),106% (inactive),98.6% (inactive),120% (inactive),93.5% (inactive),56,295% (inactive),-15.4% (inactive),110% (inactive),0% (inactive),6.37% (inactive),-0.24% (inactive),1.87% (inactive),107% (inactive),-0.03 (inactive),3% (inactive),10.4% (inactive)
CSCCC(NC(=O)/C(=C/c1ccc2c(c1)OCO2)NC(=O)c1cccc([N+](=O)[O-])c1)C(=O)O (stereo not drawn),93.7% (inactive),123% (inactive),101% (inactive),86.4% (inactive),91.9% (inactive),63.7,169% (inactive),4.52% (inactive),93.4% (inactive),4% (inactive),0.64% (inactive),-5.32% (inactive),0.74% (inactive),105% (inactive),-0.31 (inactive),14% (inactive),-6.55% (inactive)
Cc1cccc(Nc2ncccc2C(=O)O)c1C,103% (inactive),103% (inactive),109% (inactive),90.1% (inactive),108% (inactive),62.7,203% (inactive),2.66% (inactive),105% (inactive),1% (inactive),-6.59% (inactive),1.75% (inactive),-0.8% (inactive),98.4% (inactive),0.08 (inactive),6% (inactive),-9.53% (inactive)
CCc1cc(=O)oc2cc(OCc3nn[nH]n3)ccc12,102% (inactive),100% (inactive),96.6% (inactive),96% (inactive),100% (inactive),65.5,174% (inactive),-10.8% (inactive),106% (inactive),5% (inactive),-3.63% (inactive),9.23% (inactive),-0.49% (inactive),103% (inactive),0.02 (inactive),14% (inactive),0.24% (inactive)
CC12CCC(C(=O)N(CCC#N)CCC#N)(CC1=O)C2(C)C (stereo not drawn),100% (inactive),106% (inactive),95.8% (inactive),113% (inactive),108% (inactive),61.1,5730% (inactive),6.4% (inactive),98% (inactive),3% (inactive),-1.84% (inactive),44.5% (inactive),0.52% (inactive),100% (inactive),-0.03 (inactive),9% (inactive),2.4% (inactive)
CC(=O)[C@H]1CC[C@H]2[C@@H]3C[C@H](C)C4=CC(=O)CC[C@]4(C)[C@H]3[C@@H](O)C[C@]12C,95.9% (inactive),116% (inactive),102% (inactive),86.9% (inactive),92.6% (inactive),63.6,151% (inactive),2.58% (inactive),95.6% (inactive),8% (inactive),-10% (inactive),-0.56% (inactive),2.7% (inactive),108% (inactive),0.09 (inactive),9% (inactive),-2.46% (inactive)
NC(N)=N/N=C/c1c(Cl)cccc1Cl,102% (inactive),105% (inactive),105% (inactive),101% (inactive),108% (inactive),67.2,169% (inactive),-11.8% (inactive),81.5% (inactive),-4% (inactive),-0.34% (inactive),5.82% (inactive),-3.91% (inactive),99.4% (inactive),-0.085 (inactive),-5% (inactive),-13.3% (inactive)
COc1ccc(CN2CCCC(C(=O)c3ccc(Cl)cc3)C2)cc1Cn1cccn1 (stereo not drawn),104% (inactive),105% (inactive),99.7% (inactive),95.9% (inactive),100% (inactive),61.3,182% (inactive),-9.13% (inactive),79.4% (inactive),-4% (inactive),30.8% (inactive),-0.55% (inactive),1.1% (inactive),98.5% (inactive),0.05 (inactive),12% (inactive),-3.11% (inactive)
Cc1cccc2c1CC(C)(C)N/C2=C\C(N)=O,98.7% (inactive),102% (inactive),91.8% (inactive),103% (inactive),104% (inactive),63.7,148% (inactive),-217% (inactive),99% (inactive),0% (inactive),-10.2% (inactive),10.1% (inactive),-3.68% (inactive),113% (inactive),0.04 (inactive),-25% (inactive),-12.9% (inactive)
O=C(O)Cc1ccc(O)c(F)c1,91.5% (inactive),135% (inactive),101% (inactive),80.9% (inactive),91% (inactive),61.7,175% (inactive),-9.06% (inactive),111% (inactive),4% (inactive),-7.58% (inactive),5.41% (inactive),1.04% (inactive),100% (inactive),0.19 (inactive),10% (inactive),-4.09% (inactive)
COc1ccc(C(=O)Nc2cccnc2)cc1C(=O)Nc1cccnc1,104% (inactive),107% (inactive),102% (inactive),107% (inactive),106% (inactive),65,191% (inactive),-3.77% (inactive),104% (inactive),2% (inactive),9.93% (inactive),-14.1% (inactive),0.74% (inactive),99% (inactive),-0.11 (inactive),8% (inactive),13% (inactive)
